VACV Venus inh = vaccinia inhibition (Venus reporter). Vaccinia virus Venus reporter expression, fluorescence. Potency, µM (titrated, usually from 36.5 µM), without a hit: top-dose activity change, negative = inhibition, usual class: inhibitors. 330,000 compounds, 0.46% hits; calls by dose curve; tested in A549 cells; further: potency means the concentration at half of the fitted maximal effect; nearly all actives have a fitted effect of over 30% in size
HCV inhibitor = HCV inhibition; Huh7.5.1 HCVcc-Cre infection, luciferase reporter, 44 h; 340,000 compounds, 3.4% hits; Potency, µM (doses to about 41.8 µM), for inactives: at the top dose activity change, negative = inhibition, hits mostly inhibitors; active means well fitted inhibition curve with a large enough effect; inconclusive means small, poorly fitted or top-dose-only effect, or another doubt; inactive means no such curve, though single readings can be large or run the other way; further: potency means the concentration at half of the fitted maximal effect
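HCVcc-Cre virus at an moi near 0.5 was added right after compound to cells cultured 4 h from seeding (1,000 cells/well). Luciferase activity was determined 44 h later, 15 min after substrate addition at RT.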
LASV entry inh = Lassa virus entry inhibition; Lassa virus pseudotype entry inhibition, cell reporter; Potency, µM (series often up to 37.9 µM), for the others: at the top dose activity change, negative = inhibition, hits mostly inhibitors; 300,000 compounds, 1.2% hits; calls by dose curve; tested in HEK293 cells; further: potency means the concentration at half of the fitted maximal effect; nearly all actives have a fitted effect of over 50% in size
Vaccinia mCherry = vaccinia inhibition (mCherry reporter) | Vaccinia virus mCherry reporter infection, fluorescence | Potency, µM (series often up to 36.5 µM), for the others: at the top dose activity change, negative = inhibition, hits mostly inhibitors | 310,000 compounds, 0.63% hits | AID 720579; calls by dose curve; tested in A549 cells; further: potency means the concentration at half of the fitted maximal effect; nearly all actives have a fitted effect of over 35% in size
HCMV antiviral = blocks human cytomegalovirus replication; HFF cells, HCMV-luciferase reporter, 72 h; stronger effect = lower value; activity change, negative = inhibition, % at 57.5 µM; 410,000 compounds, 4.5% hits; in the data active means activity change below about -60%; inconclusive means no clear call, values can overlap the other calls; inactive means above about -39%
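Two compound doses tested in HFFs infected with HCMV-luciferase, MOI 1 PFU/cell, 72 h at 37C. Lysate luminescence read with OneGlo; data normalized against buffer-only and 10uM Salinomycin inhibitor controls.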
Marburg entry inh = Marburg virus entry inhibition; Marburg virus pseudotyped entry inhibition, cell reporter; Potency, µM (doses to about 37.8 µM), without a hit: at the highest dose activity change, negative = inhibition, most hits filed as inhibitors; 300,000 compounds, 1.8% hits; AID 540276; calls by dose curve; tested in HEK293 cells; further: potency means the concentration at half of the fitted maximal effect
* = called active by the depositor; i = inactive; ? = inconclusive; · = no result given; [ ] = another dose, or the depositor's remark. Only some compounds are listed: those with a hit (about 7.8% of all), similar ones and a draw of the others. On the % scale 0 is the no-effect control and ±100 the full control effect.

SMILES | VACV Venus inh | HCV inhibitor | LASV entry inh | Vaccinia mCherry | HCMV antiviral | Marburg entry inh
CC(c1ccccc1)N1C(=O)c2ccc(C(=O)Nc3ccc(Br)cc3C(=O)O)cc2C1=O (centres undefined) | · | -11% | · | · | · | ·
Clc1ccc(Cn2ccc(-c3ccc4c(c3)OCO4)n2)cc1Cl | · | 25µM* | ? | · | 12 | -6%
COc1ccc(CCNC(=O)c2ccc(N3CCCC3=O)cc2)cc1OC | -10% | 0% | -1% | i | 22 | 8%
COc1cccc(NC(=O)CN(C)C(=O)CNC(=O)c2ccc(Oc3ccccc3)cc2)c1 | -26% | -6% | 4%[46.1 µM] | -8% | 6 | -8%
CCN1C[C@@H]2[C@@H]3C(=O)N(Cc4ccccc4)C(=O)[C@@H]3[C@](C)(C(=O)OC)N2C1=NC1CCCCC1 | 3% | ? | · | -22% | -18 | ·
COc1cccc(Cn2c(=O)n(-c3ccc(Br)cc3F)c(=O)c3sc4ccccc4c32)c1 | 0% | · | -20%[46.1 µM] | 1% | 14 | 11%[46.1 µM]
O=C(CN1C(=O)COc2ccc(S(=O)(=O)N3CCOCC3)cc21)N1CCN(c2cccc(C(F)(F)F)c2)CC1 | 13% | · | 6%[46.1 µM] | 11% | -2 | ?
CCOC(=O)c1c(S(=O)(=O)N2CCCC(C(=O)N3CCN(c4ccccc4)CC3)C2)c(C)n(C)c1C (centres undefined) | -15% | · | 8%[46.1 µM] | -13% | -1 | ·
O=C(O)c1cc(-c2ccccc2)nn1Cc1ccccc1 | 2% | · | 2%[46.1 µM] | -8% | -2 | 11%[46.1 µM]
O=S1(=O)CCOC[C@H](c2ccccc2)N1Cc1cccc(Cl)c1 | -14% | -3% | · | -5% | -80* | ·
Cc1ccc(S(=O)c2ccc([N+](=O)[O-])c3nonc23)cc1 (centres undefined) | 49% | · | · | ? | -95* | ·
COc1ccccc1C(=O)NCc1nnnn1-c1ccc(C)c(C)c1 | -9% | · | -5%[46.1 µM] | -17% | -2 | ·
COc1ccc(-c2nc(CN3CCC(C(=O)NCCCN4CCN(c5ccccc5F)CC4)CC3)c(C)o2)cc1OC | -6%[7.34 µM] | · | ? | -7%[7.34 µM] | -104* | 4.5µM*
CC(C)(C)NC[C@@H](O)COc1cccc2c1CCCC2=O | -13% | 4% | · | i | -38 | ·
O=C(Nc1cccc(Cl)c1)C1CCCN(c2nn3cc(-c4ccc(F)cc4)nc3s2)C1 (centres undefined) | -26% | · | -10%[46.1 µM] | -24% | 0 | ·
O=C(Nc1ccc(-c2nc3cccnc3s2)cc1)c1cccnc1Cl | -27% | 6.3µM* | 3.5µM* | 11% | 87 | ?
Cc1ccc(Cn2c(=N)n(CC(=O)c3ccccc3)c3ccccc32)cc1 | · | 10µM* | · | · | -83* | ·
CC(=O)C1=C(C)N(Cc2ccccc2)C(=O)NC1c1cccc(C(F)(F)F)c1 (centres undefined) | · | · | · | · | · | -7%[14.2 µM]
O=c1c2ccccc2c(-c2ccc(Cl)cc2)nn1-c1ccccc1 | · | ? | -2% | · | -63* | -2%
O=[N+]([O-])c1ccc2nc(CO)[nH]c2c1 | -16% | · | · | -19% | · | ·
Cc1cccc(NC(=O)CSc2nc(-c3ccccc3)cc(=O)[nH]2)c1C | -15% | · | 27%[46.1 µM] | 5% | -13 | ·
COc1cc2cncnc2cc1OCCCCC(N)=O | -18% | · | · | -7% | · | ·
COc1ccc2sc(-c3ccc(N(C)C)cc3)c(C#CCCO)c2c1 | ? | 1.4µM* | · | ? | 36 | ·
CCN(CC)C(=O)CSc1nnc2[nH]c(=O)cc(C)n12 | -19% | · | -6%[46.1 µM] | -3% | -37 | ·
CCn1c2ccccc2c2cc(NC(=O)CCCN3C(=O)CCC3=O)ccc21 | -27% | 3.5µM* | -29% | · | -28 | -28%
SMILES | VACV Venus inh | HCV inhibitor | LASV entry inh | Vaccinia mCherry | HCMV antiviral | Marburg entry inh
CCCCc1nnc2c(N(C)S(=O)(=O)c3ccc(C)cc3)nc3ccccc3n12 | -14% | 8% | 26% | i | 21 | 4%[46.1 µM]
CC(NS(=O)(=O)c1ccccc1)C(=O)NCc1ccco1 (centres undefined) | 3% | -1% | 0% | -16% | 11 | 16%
O=C1CN(C(=O)CSc2nc3ccccc3n2CCc2ccccc2)c2ccccc2N1 | -6% | -9% | -11% | -22% | -60* | ?
CC(C)(C)c1cc(C(=O)N/N=C/c2ccccc2O)n(-c2ccccc2)n1 | ? | -6% | ? | ? | -97* | ?
CCCN(CCC)C(=O)Cn1c(=O)n(-c2ccc(OC)cc2)c(=O)c2ccc(C(=O)NCc3ccc(C)cc3)cc21 | -22% | · | 3%[46.1 µM] | -11% | -36 | ?
CCc1ccc(NC(=O)CSc2ccc(-c3sc(-c4ccccc4)nc3C)nn2)cc1 | -20% | · | -17%[46.1 µM] | -13% | 8 | ·
COc1ccccc1NC(=O)c1sc2nc3n(c(=O)c2c1C)N=C(c1cccc(Br)c1)CS3 | 8% | · | 28%[46.1 µM] | -1% | 24 | ·
CC(=O)c1ccc(NC(=S)Nc2ccc3cn[nH]c3c2)cc1 | -7% | 0% | -30% | 6% | -68* | 10%[14.2 µM]
CC(C)(C)N1C(=O)c2ccccc2NC(=O)N1Cc1ccc(Br)cc1 | ? | -1% | -8% | i | -65* | ?
COc1ccc(OC)c(-c2csc(NC(=O)C3CSC4(C)CCC(=O)N34)n2)c1 (centres undefined) | ? | 3.2µM* | ? | -25% | 0 | ?
CCCC(c1nnnn1Cc1ccc(F)cc1)N1CCN(C2CCCCC2)CC1 (centres undefined) | -2% | -12% | -6% | · | -12 | 8.9µM*
COc1ccc(-c2oc3ccc(N4CCOCC4)cc3c2C#CCO)cc1 | ? | ? | · | 5.6µM* | -67* | ·
Cc1cc(/C=N/NC(N)=S)c(C)n1-c1ccc(Cl)cc1 | · | ? | ? | · | -21 | ?
CCN(c1cccc(C)c1)S(=O)(=O)c1nnc(NC(=O)C2CCCCC2)s1 | 0% | · | -3%[46.1 µM] | -5% | 1 | ·
CN1OC(C)(CC(=O)Nc2ccccc2)N=C1c1ccccc1 (centres undefined) | · | · | · | · | -27 | ·
COc1cc2c(cc1NC(=O)/C=C/c1ccc([N+](=O)[O-])cc1)oc1ccccc12 | 3% | -28% | -1% | 8% | -23 | 1%
Cc1cccc(OCC(=O)Nc2cccc(C(=O)OCc3cc(=O)n4nc(C(C)C)sc4n3)c2)c1 | -10% | · | ? | -16% | 71 | ·
O=[N+]([O-])c1ccc(S(=O)(=O)N2CCn3cccc3C2c2ccccc2F)cc1 (centres undefined) | ? | · | -7%[46.1 µM] | 11µM* | -2 | ·
Cc1ccc(Cn2c(N)nc3ccccc32)cc1 | -13% | 10µM* | -16%[46.1 µM] | -18% | ? | ?
CCN(CC)c1ccc(/C=N/NC(=O)c2cccc(S(=O)(=O)Nc3ccccc3OC)c2)cc1 | · | 11µM* | · | · | -16 | ·
CC1(C)CC(=O)C2=C(C1)N1C(=C(C#N)C2c2ccc(Cl)cc2)N=C(N)c2ccccc21 (centres undefined) | -27% | 8.9µM* | ? | ? | -93* | ?
Cn1cc(CN2CCC(C(=O)Nc3ccc(Oc4ccccc4F)cc3)CC2)cn1 | · | 11µM* | · | · | ? | ·
COC(=O)c1cn(C(=O)c2ccc(C)c(C)c2)c2ccccc12 | -29% | -13% | ? | ? | ? | 3%

High-throughput results from PubChem.
